Where “and” joins values, the source holds several entries; their conditions need not be identical. Identical values can stand only once. The campaign covered roughly 16,000 compounds. About 2,600 (16%) were called active. About 20% were inconclusive and are not listed. Calls follow the shape of the dose curve; as a rule, active = well fitted curve in the direction sought with a large enough effect; inconclusive = small, poorly fitted or top-dose-only effect, or effect the other way; inactive = no such curve, though single readings can be large or run the other way. These entries were drawn from the full list. Where a structure was tested more than once in an assay, its records may differ in their call.
What follows are compounds tested against Cytochrome P450 2D6 (Homo sapiens) (UniProt P10635) (assay: Cytochrome panel assay with activity outcomes). Details: recombinant CYP, pro-luciferin dealkylation, luminescence, p450-cyp2d6; series mostly up to 57.1 µM; activity, negative = inhibition: at the top concentration.
Sequence of Cytochrome P450 2D6 (Homo sapiens) (P10635 whole entry, looked up): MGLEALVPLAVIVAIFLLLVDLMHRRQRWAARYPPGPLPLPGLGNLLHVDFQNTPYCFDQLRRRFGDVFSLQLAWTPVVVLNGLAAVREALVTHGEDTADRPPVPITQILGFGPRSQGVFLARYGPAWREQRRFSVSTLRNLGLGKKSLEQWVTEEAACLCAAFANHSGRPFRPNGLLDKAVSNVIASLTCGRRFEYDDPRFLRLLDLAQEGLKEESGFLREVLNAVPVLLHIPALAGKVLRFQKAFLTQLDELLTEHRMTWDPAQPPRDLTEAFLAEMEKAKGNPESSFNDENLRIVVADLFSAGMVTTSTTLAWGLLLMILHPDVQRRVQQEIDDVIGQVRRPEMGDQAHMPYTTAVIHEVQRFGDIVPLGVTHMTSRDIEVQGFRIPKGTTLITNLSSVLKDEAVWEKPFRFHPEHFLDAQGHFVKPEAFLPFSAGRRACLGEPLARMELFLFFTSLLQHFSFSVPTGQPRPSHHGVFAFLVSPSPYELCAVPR
% is scaled to controls: 0 for no effect and ±100 for the full control effect.

activity, negative = inhibition, inactive:
Cc1ccc(-n2ccc(=O)c(-c3ccnc(SCc4cccc(Cl)c4)n3)n2)cc1 -22.4%
CSc1nnc(-c2cc3c(-c4ccccc4)nn(C)c3s2)n1C 0.173%
CCN1CCCC1CNC(=O)C(=O)Nc1ccc(OC)cc1 (stereo not drawn) -29.4%
CCc1cc2c(=O)c(-c3nc4ccccc4[nH]3)coc2cc1OC(=O)N1CCOCC1 -17.4%
Cc1ccc(NC(=O)c2sccc2SCc2cccc(C(F)(F)F)c2)cc1 1.61%
Cc1ccc(-c2ccc(/C=N\NC(=O)c3cc4c(ccc5ccccc54)o3)o2)cc1[N+](=O)[O-] 7.58%
N=C(N)CCNC(=O)[C@@H]1CCC(N)=N1 2.49% [at 11.4 µM]
O=C(CCn1nc(-c2ccc(Cl)cc2)ccc1=O)N1CCOCC1 -10.2%
COc1ccc(NC(=O)N2CCCC3(CCN(C(=O)c4csnn4)CC3)C2)cc1 -0.507%
c1ccc2c(c1)-c1nc3ccccc3cc1[C@H]2N1CCOCC1 -4.83% [at 11.4 µM]
O=C(O)c1c2c(c(O)c3c1CN(C1CCCCC1)CO3)OCN(C1CCCCC1)C2 15.7% [at 11.4 µM]
CCOC(=O)c1c(NC(=O)CCCN2CCOCC2)sc2c1CC(C)(C)OC2 -11.4%
N#Cc1c(-c2ccccc2)nc2n(c1=O)CCS2 0.549%
CC(C)(C)NC(=O)C(c1ccccn1)N(C(=O)C1CSC(=O)C1)c1ccc(F)cc1 (stereo not drawn) -21.8%
O=C1N=C(N2CCOCC2)S/C1=C\C=C/c1ccccc1 -13.9%
O=C(O)CSc1cc(-c2ccccc2)nc2ccccc12 3.96% [at 11.4 µM]
CC(=O)OC[C@@H]1O[C@H](CCO/N=C(\C)CCN2CCc3nc(-c4ccccc4)c(-c4ccccc4)cc3C2)C=C[C@@H]1OC(C)=O -10.6% [at 11.4 µM]
N[C@@H](Cc1ncccn1)C(=O)O -1.91% [at 11.4 µM]
CCCCn1c(SCC(=O)N2CCCC2)nc2c1c(=O)n(C)c(=O)n2C 0.341%
CCOc1ccc(Cc2nccc3cc(OCC)c(OCC)cc23)cc1OCC 2.76% [at 25.6 µM]
CC(C)(CCc1nc2ccccc2[nH]1)C(=O)O -1.31% [at 11.4 µM]
Cn1c(C(=O)O)c(CC(=O)NCc2cccnc2)c2ccccc21 20.8%
NC(N)=NC(N)=Nc1ccc(S(=O)(=O)O)cc1 3.23% [at 11.4 µM]
Fc1ccc(C2=Nn3c(Cc4ccccc4F)nnc3SC2)cc1 -7.98%
Cc1noc(NS(=O)(=O)c2ccc(N/C=C/C(=O)c3ccc4c(c3)OCO4)cc2)c1C -18%
O=c1cnc2cnc(Oc3ccccc3)nc2n1Cc1ccc(F)cc1 -20.8%
CCOC(=O)c1cnn(-c2cc(Oc3ccccc3)ncn2)c1N -6.66%
CCN1C(=O)[C@H]2[C@H]3[C@H](O)[C@H](O)C/C(=N/O[C@@H](C)c4cn([C@H]5COC[C@H]5O)nn4)[C@@H]3CC[C@@H]2C1=O -1.04% [at 11.4 µM]
Cc1cc2c(cc1C)-c1nnc(-c3ccc4ccccc4n3)n1C(C)(C)C2 15.6%
c1ccc(Nc2nc(-c3cccnc3)nc3ccccc23)cc1 -11.1%
COc1cc2c(cc1OC)C(C(=O)N1CCN(c3ccccn3)CC1)C(c1cccs1)N(C)C2=O (stereo not drawn) -6.69%
CCN(C(=O)COc1cc(=O)n(C)c2ccccc12)c1cccc(Cl)c1 6.79%
Cc1c(C(=O)Nc2ccc(OCc3ccccc3)cc2)cccc1[N+](=O)[O-] -5.06%
COCCn1c(=O)c(-c2ccc(OC)cc2)nc2cnc(N3CCNCC3)nc21 -8.27%
CCOC(=O)C1=C(COc2ccc(F)cc2Cl)NC(=O)NC1c1cc(C)ccc1C (stereo not drawn) -19.5%
Cc1cccc(NC(=S)NNC(=O)CCn2cc(C)cn2)c1 -3.85%
Cc1ccc(NC(=S)N2CCN(CCN3C(=O)c4cccc5cccc(c45)C3=O)CC2)cc1 -15.8%
O=C(O)C1C2C=CC(C2)C1C(=O)N1CCN(C/C=C/c2ccccc2)CC1 (stereo not drawn) -10.1%
Cc1ccc(C(=O)NCc2ccc(N3CCN(C(=O)OC(C)(C)C)CC3)cc2)cc1 -12.6%
CC(C)=CCc1c2c(c3occ(-c4ccc(O)c(O)c4)c(=O)c3c1O)C=CC(C)(C)O2 -0.0819% [at 11.4 µM]
C[C@@H]1O[C@@H](n2cc(F)c(=O)[nH]c2=O)[C@H](O)[C@@H]1O 2.47%
CCCCn1nc2cc(C(=O)NCC3CC3)ccc2c1OCC -8.25%
O=C(NC(=S)Nc1cccc(Cl)c1N1CCCCC1)c1cccs1 -11.5%
CC(C)(S)[C@H](N)C(=O)O 14.1% [at 11.4 µM]
Cc1cc(Cl)ccc1OCC(=O)N/N=C1\CCCc2ccccc21 19.9%
O=C1OCCC1Sc1nnc(-c2ccc(O)cc2)o1 (stereo not drawn) -8.18%
CN(Cc1n[nH]c(=S)n1C)S(=O)(=O)c1ccccc1 -5.55%
O=C(O)[C@H](/C=C\c1ccccc1)c1ccccc1 -18.1% [at 11.4 µM]
Cc1ccc(NC(=O)Nc2nc(-c3ccc(C)s3)cs2)cc1 -3.69%
Cc1cn(CC[C@H](N)C(=O)O)c(=O)[nH]c1=O -3.77% [at 11.4 µM]
CO[C@@H]1COC(=O)C/C=C\[C@@H](C)[C@H](OC)COC(=O)[C@H](COCc2ccccc2)NC(=O)C/C=C\[C@H]1C -2.59% [at 11.4 µM]
CC1(C)O[C@H]2[C@@H](c3[nH]nc4c(=O)[nH]c(=O)[nH]c34)OC[C@H]2O1 17% [at 11.4 µM]
CN(C)c1ncc2nc(-c3cccs3)c(=O)n(Cc3cccs3)c2n1 2.06%
CCCCCCCCOC1OC(CO)C(O)C(O)C1NC(C)=O (stereo not drawn) 10%
COC(=O)[C@@]1(Cc2ccc(OC)cc2)[C@H]2c3cc(C(=O)N4CCCC4)n(CCc4c[nH]c5cc(F)ccc45)c3C[C@H]2CN1C(=O)c1ccccc1 0.678%
O=C(COc1ccc([N+](=O)[O-])cc1)NCc1ccccc1 -28.4%
Cc1nn(-c2ccc(Cl)cc2)c2sc(C(=O)c3c(N)n(C)c(=O)n(C)c3=O)cc12 22%
CCN(CC)c1ccc(C(=O)OCc2cc(=O)oc3cc(O)ccc23)cc1 -15.9%
CCC/C=C(\CCC)C(NS(=O)(=O)c1cccc2cccnc12)c1ccc(C(=O)OC)cc1 (stereo not drawn) -12%
CCNc1ncc2nc(C)c(=O)n(Cc3cccs3)c2n1 -10.2%
Clc1ccc2c(NCCNc3ccnc4cc(Cl)ccc34)ccnc2c1 -10.3% [at 11.4 µM]
CC(NC(=O)OCc1ccccc1)C(=O)NCC1CCCO1 (stereo not drawn) 13.2%
CCCNC(=O)OC[C@H]1O[C@@H](CCO/N=C\[C@@H](NS(=O)(=O)c2ccc(C)cc2)[C@H](C)/C=C\CC(=O)OC)C=C[C@@H]1Oc1ccc(OC)cc1 -7.16% [at 11.4 µM]
COc1cc(/C=N/O)cc(Br)c1OCc1cccc(Cl)c1 -27.4%
CC(CC(=O)O)(CC(=O)O)c1ccccc1 11.2% [at 11.4 µM]
COC(=O)c1scc(C)c1NC(=O)Cc1ccccc1 -2.62%
CCCC[C@@H]1C[C@H]1C(NC(=O)c1cccs1)c1ccc(Cl)cc1 (stereo partly drawn) 3.97%
CC(C)(C)NC(=O)NC(=O)CSc1nnc2ccccn12 -0.138%
COc1ncc2nc(-c3cc(F)cc(F)c3)c(=O)n(CCC#N)c2n1 -10.6%
CCN1CCN(Cc2ccc(NC(=O)Nc3cccs3)cc2)CC1 -18.6%
O=C(N/N=C/c1ccco1)c1ccccn1 -14.7%
COc1cc(OC)cc(C(=O)NC(=S)Nc2ccc(Cl)c(C(=O)O)c2)c1 -13.6%
Nc1ccccc1CCCC(=O)O -8.09% [at 11.4 µM]
CCCCS(=O)(=O)NC1=NCN(Cc2ccco2)CN1 -3.88%
O=C1CC[C@H](NC(=O)c2ccccc2)C(=O)N1 1.49% [at 11.4 µM]
CN(C)C(=O)c1ccc(-c2cncnc2NC2CCNCC2)cc1 -15.4%
O=C(NCc1ccco1)c1cc(C(=O)C2CC2)c[nH]1 4.02%
O=C1C2=CC[C@H]3C(=O)N(c4cccc(Oc5ccccc5)c4)C(=O)[C@@H]3[C@@H]2[C@H](O)[C@@H]2O[C@H]12 1.91% [at 11.4 µM]

AC50, inactive:
NCCCCCCNS(=O)(=O)c1cccc2ccccc12
CCC(=O)N1CCN(C(=O)c2ccccc2)CC1

AC50, inactive and 200 nM (active):
CCCCNc1c(C(=O)OCC)c(C)nc2c1cnn2CC

AC50, active:
COc1ccccc1N1CCN(C[C@@H](O)COc2cccc3ccccc23)CC1 794 nM and 316 nM and 126 nM
Cc1cccc(CNc2ncnc3ccc(-c4ccc5c(c4)OCO5)cc23)c1 0.501 µM
O=C1c2ccccc2CC[C@H]1CNCCc1ccc(O)cc1 0.398 µM
COC(=O)N1CCC2(CCN(Cc3cc(C(F)(F)F)cc(C(F)(F)F)c3)CC2)CC1 10 µM
c1csc(CNc2ncnc3ccc(-c4ccoc4)cc23)c1 15.8 µM
Cn1c(-c2ccc3c(c2)OCO3)cc(=O)c2ccccc21 1.58 µM
COc1cccc(-c2nc(N(C)Cc3ccco3)c3ccccc3n2)c1 5.01 µM
COc1ccccc1CN1CCCC2(CCN(C(C)=O)CC2)C1 3.16 µM
CN=C(N)/N=C(\N)Nc1cc2ccccc2c2ccccc12 1.58 µM
O=C(Nc1ccc(Cl)c(C(F)(F)F)c1)C1CCCN(S(=O)(=O)c2cnc[nH]2)C1 (stereo not drawn) 3.98 µM
CCCCN(C)CCCNC(=O)CS(=O)Cc1nc(-c2ccc(OC)c(OC)c2)oc1C (stereo not drawn) 11.2 µM
Cc1ccc2ccccc2c1CSc1nc(N)nc2c1ncn2CC(C)C 3.98 µM
O=C(Nc1nc2ccccc2n1CCN1CCCCC1)C1CCCCC1 4.47 µM
COc1ccc(CNC(=O)C2CC(c3cccc([N+](=O)[O-])c3)=NO2)cc1 (stereo not drawn) 5.01 µM
CCCNC(=O)CC(NS(=O)(=O)c1ccc(Cl)cc1)c1ccco1 (stereo not drawn) 1.41 µM
C[C@H](NCCC(c1ccccc1)c1ccccc1)c1ccccc1 0.158 µM
Fc1ccc(C2CC(c3ccco3)=NN2c2ccccc2)cc1 (stereo not drawn) 8.91 µM

— PubChem BioAssay AID1851 (National Center for Advancing Translational Sciences (NCATS), 2009)
